Here are results for 60 compounds from PMC4336329 (PLoS ONE, 2015).

The campaign covered roughly 310,000 compounds. About 14,000 (4.5%) showed an effect of 50% or more. The effect is printed as a negative number. The sample as a whole holds a higher share of strong results than the screen did.
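Also: peak tail current of the secondary pulse compared with the same well before compound.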

The target in the assay is human ether-à-go-go-related gene (hERG) potassium channel (human, UniProt Q12809). Description: primary screen, population patch clamp on CHO cells stably expressing hERG; higher = less effect of the substance.
Chain of human ether-à-go-go-related gene (hERG) potassium channel (Q12809 whole entry, looked up): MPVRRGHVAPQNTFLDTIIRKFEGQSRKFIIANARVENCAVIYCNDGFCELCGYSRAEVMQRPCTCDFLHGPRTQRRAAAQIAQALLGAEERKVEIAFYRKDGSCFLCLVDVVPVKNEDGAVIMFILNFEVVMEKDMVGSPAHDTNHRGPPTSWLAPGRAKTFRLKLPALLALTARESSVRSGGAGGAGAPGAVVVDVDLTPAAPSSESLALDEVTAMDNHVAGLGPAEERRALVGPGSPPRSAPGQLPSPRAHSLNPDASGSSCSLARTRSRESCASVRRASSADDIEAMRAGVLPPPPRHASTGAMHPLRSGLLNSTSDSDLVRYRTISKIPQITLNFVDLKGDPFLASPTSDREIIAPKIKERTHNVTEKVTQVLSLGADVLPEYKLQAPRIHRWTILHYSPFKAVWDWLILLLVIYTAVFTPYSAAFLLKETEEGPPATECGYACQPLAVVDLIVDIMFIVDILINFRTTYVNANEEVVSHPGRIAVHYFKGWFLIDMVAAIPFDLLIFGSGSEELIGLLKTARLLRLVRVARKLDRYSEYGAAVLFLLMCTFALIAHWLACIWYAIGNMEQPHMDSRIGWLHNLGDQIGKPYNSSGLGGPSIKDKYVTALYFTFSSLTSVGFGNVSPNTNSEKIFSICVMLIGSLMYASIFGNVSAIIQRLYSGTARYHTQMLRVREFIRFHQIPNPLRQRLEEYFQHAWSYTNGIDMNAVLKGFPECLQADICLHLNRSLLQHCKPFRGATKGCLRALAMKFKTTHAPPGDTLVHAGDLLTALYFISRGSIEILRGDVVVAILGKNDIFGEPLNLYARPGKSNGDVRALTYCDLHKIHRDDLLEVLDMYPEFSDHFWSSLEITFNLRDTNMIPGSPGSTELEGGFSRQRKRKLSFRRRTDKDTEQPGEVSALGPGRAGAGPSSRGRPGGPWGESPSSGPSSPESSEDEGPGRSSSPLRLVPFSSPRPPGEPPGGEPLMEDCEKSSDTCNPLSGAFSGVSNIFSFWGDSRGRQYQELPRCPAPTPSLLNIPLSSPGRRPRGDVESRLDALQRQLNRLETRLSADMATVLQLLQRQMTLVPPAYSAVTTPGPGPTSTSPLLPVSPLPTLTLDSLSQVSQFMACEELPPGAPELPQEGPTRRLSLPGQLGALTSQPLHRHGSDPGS
Take `CC1CCCN(Cc2nc3c(c(=O)n(C)c(=O)n3C)n2Cc2c(F)cccc2Cl)C1` (stereo not drawn): the “hERG current change (%, negative = inhibition) at 10uM” value is on record as -1.45%.

Take `CCCC(C)(C)NC(=O)CCCCC(=O)NC(C)(C)CCC`: the “hERG current change (%, negative = inhibition) at 10uM” value was -9.49%.

On to `CC(C)n1cc(CN2CCC(n3nccc3NC(=O)Cc3ccccc3)CC2)cn1`, for which the “hERG current change (%, negative = inhibition) at 10uM” value is listed as 7.82%.

For `CN1CCN(CC(=O)N2c3ccccc3Sc3ccccc32)CC1`, the “hERG current change (%, negative = inhibition) at 10uM” value was -13.7%.

With `COC1(OC)N=C(N)C2(C#N)C(c3ccc(F)cc3)C12C#N` (stereo not drawn), the “hERG current change (%, negative = inhibition) at 10uM” value is 5%.

For `O=C(NCCc1ccccc1Cl)C1CCC(=O)N(Cc2ccc(Cl)cc2)C1` (stereo not drawn), the “hERG current change (%, negative = inhibition) at 10uM” value is -56.8%.

Consider `CCN(CC)S(=O)(=O)c1cccc(C(=O)Oc2cccnc2)c1`, for which the “hERG current change (%, negative = inhibition) at 10uM” value is -8.07%.

As to `Cc1ccc(C(=O)N2CCN(c3ccc(NC(=O)c4ccc(Br)o4)cc3)CC2)cc1`, the “hERG current change (%, negative = inhibition) at 10uM” value is recorded as -68.8%.

Take `Cc1ccc(CN2CCN(Cc3ccccc3-c3ccco3)CC2CCO)o1` (stereo not drawn): the “hERG current change (%, negative = inhibition) at 10uM” value was -22.3%.

In the case of `Cc1ccc(C(=O)NNC(=O)CSc2nnc(-c3ccncc3)n2-c2ccc(C)cc2)cc1`, the “hERG current change (%, negative = inhibition) at 10uM” value is -51.4%.

For the compound `Cc1ccc(C(=O)COC(=O)CNS(=O)(=O)c2ccc(C)cc2)cc1`, the “hERG current change (%, negative = inhibition) at 10uM” value is given as 12.4%.

`CSc1cccc(NC(=O)/C=C/c2ccc(Cl)cc2)c1`: the “hERG current change (%, negative = inhibition) at 10uM” value stood at -4.08%.

For the compound `CCOC(=O)Cc1cc(=O)n(-c2nc3ccccc3s2)[nH]1`, the “hERG current change (%, negative = inhibition) at 10uM” value is on record as 5.12%.

In the case of `Cc1ccc(CN2CC(C(=O)N3CCN(S(=O)(=O)c4c(F)cccc4F)CC3)CC2=O)cc1` (stereo not drawn), the “hERG current change (%, negative = inhibition) at 10uM” value is -2.83%.

For `Cc1ccc(-n2c(=O)[nH]c3c(C(N)=O)nc(C(C)C)nc32)cc1`, the “hERG current change (%, negative = inhibition) at 10uM” value is recorded as 15.1%.

For `CN(C)c1ccc(/C=C/c2ccc3ccccc3[n+]2C)cc1.[I-]`, the “hERG current change (%, negative = inhibition) at 10uM” value was -59.9%.

As for `O=C(CSc1nc2cc(Cl)ccc2s1)N1CCN(C(=O)c2ccco2)CC1`, the “hERG current change (%, negative = inhibition) at 10uM” value is reported as -71.6%.

Take `COc1ccc(-c2oc3cccnc3c2C#CCO)cc1`: the “hERG current change (%, negative = inhibition) at 10uM” value is listed as 9.84%.

As to `CCOc1ccc(N2C(=O)CC(N3CCN(c4ccc(Cl)cc4)CC3)C2=O)cc1` (stereo not drawn), the “hERG current change (%, negative = inhibition) at 10uM” value is 18.5%.

Regarding `COc1ccccc1CNC(=O)c1ccc(-c2ccccc2Cl)o1`, the “hERG current change (%, negative = inhibition) at 10uM” value is listed as 4.13%.

For the compound `CC(C)C(=O)Nc1ccc(NC(=O)c2ccc3c(c2)OCO3)cc1`, the “hERG current change (%, negative = inhibition) at 10uM” value was 10.2%.

For the compound `Cc1ccc(S(=O)(=O)N(CC(O)CN2C(=O)NC(C)(C)C2=O)c2ccccc2)cc1` (stereo not drawn), the “hERG current change (%, negative = inhibition) at 10uM” value is listed as -37.7%.

Regarding `CC1CCN(C(=S)NCCc2ccccc2)CC1`, the “hERG current change (%, negative = inhibition) at 10uM” value is -15.2%.

For the compound `O=C(CN1CCCCCC1)Nc1ccc(Br)cn1`, the “hERG current change (%, negative = inhibition) at 10uM” value is given as -20.7%.

For `CCOC(=O)N1CCC(NC(=O)c2cn(-c3ccc(OC)cc3)c(=O)c3ccccc23)CC1`, the “hERG current change (%, negative = inhibition) at 10uM” value is on record as -6.75%.

`COc1cc(C(=S)N2CCOCC2)ccc1O`: the “hERG current change (%, negative = inhibition) at 10uM” value was 29.3%.

`CCc1cc(=O)oc2cc(OCC(=O)N3C[C@H]4C[C@@H](C3)c3cccc(=O)n3C4)c(Cl)cc12`: the “hERG current change (%, negative = inhibition) at 10uM” value is recorded as -3.61%.

As to `COc1ccccc1C1(O)CCN(CC(=O)Nc2nc(-c3ccccc3)cs2)CC1`, the “hERG current change (%, negative = inhibition) at 10uM” value is reported as -56.8%.

Turning to `CCOC(=O)c1cnc2c(C)cccc2c1Nc1cccc(C(=O)O)c1.Cl`, the “hERG current change (%, negative = inhibition) at 10uM” value came to -8.37%.

`Cc1cc(C(=O)N2CCCC(CCC(=O)N3CCN(c4ccccn4)CC3)C2)c(C)o1` (stereo not drawn): the “hERG current change (%, negative = inhibition) at 10uM” value was -9.16%.

`COc1ccc(C(=O)NC(C)c2nnc(SCC(=O)NC3CCCC3)n2C)cc1` (stereo not drawn): the “hERG current change (%, negative = inhibition) at 10uM” value is given as 4.98%.

On to `COCC(C)N1CCC(Oc2ccc(C(=O)N3CCCC3)cc2)CC1` (stereo not drawn), for which the “hERG current change (%, negative = inhibition) at 10uM” value turned out to be 5.11%.

Regarding `COc1ccc(-n2c(Cc3cccn3C)nnc2SCC(=O)Nc2cccc(OC)c2)cc1`, the “hERG current change (%, negative = inhibition) at 10uM” value is on record as -23.4%.

`O=C(NCc1ccccc1)C1C(=O)N(Cc2ccccc2)C(=O)C1C1(O)CCCC1` (stereo not drawn): the “hERG current change (%, negative = inhibition) at 10uM” value is on record as 2.87%.

Regarding `Cc1cc(N2CCN(c3ccc(F)cc3)CC2)n2ncnc2n1`, the “hERG current change (%, negative = inhibition) at 10uM” value is on record as -57.6%.

Regarding `Cc1c(CN(C)Cc2cn(C)nc2-c2ccccc2F)[nH]c2ccccc12`, the “hERG current change (%, negative = inhibition) at 10uM” value came out at -6.24%.

`Cc1cc(C)n(-c2cc(N3CCN(S(=O)(=O)c4ccc(C)c(C)c4)CC3)ccc2[N+](=O)[O-])n1`: the “hERG current change (%, negative = inhibition) at 10uM” value turned out to be 15%.

For `O=S(=O)(c1cccs1)N1CCN(CC(O)COC2CCCc3ccccc32)CC1` (stereo not drawn), the “hERG current change (%, negative = inhibition) at 10uM” value is on record as -25.1%.

Take `NC(=O)c1ccc(NC(=O)CSc2nnc(-c3cccnc3)n2Cc2ccco2)cc1`: the “hERG current change (%, negative = inhibition) at 10uM” value stood at 6.87%.

Consider `CCOC(=O)Cc1nnc(NC(=O)CSc2ncc(-c3ccccc3)nn2)s1`, for which the “hERG current change (%, negative = inhibition) at 10uM” value is reported as -58.7%.

Consider `COc1ccc(N2CCN(C(=O)C(OC(C)=O)c3ccccc3)CC2)cc1` (stereo not drawn), for which the “hERG current change (%, negative = inhibition) at 10uM” value was -0.89%.

For the compound `O=C(c1ccc(Cl)cc1)N1CCCOC1`, the “hERG current change (%, negative = inhibition) at 10uM” value turned out to be 15.2%.

With `O=C(COc1ccc(Cl)cc1)N1CCN(Cc2ccccc2)CC1`, the “hERG current change (%, negative = inhibition) at 10uM” value was -32.9%.

As to `CC(=O)Nc1cccc(NC(=O)c2ccco2)c1`, the “hERG current change (%, negative = inhibition) at 10uM” value is reported as -4.69%.

As for `Clc1ccccc1Nc1nc2ccccc2o1`, the “hERG current change (%, negative = inhibition) at 10uM” value is recorded as 10.5%.

Take `CCOC(=O)c1sc2ncn(C(CC)C(=O)OC)c(=O)c2c1C` (stereo not drawn): the “hERG current change (%, negative = inhibition) at 10uM” value is 9.35%.

As for `O=C(CCN1C(=O)/C(=C/c2ccccc2Cl)SC1=S)NNC(=O)c1ccccc1O`, the “hERG current change (%, negative = inhibition) at 10uM” value was -6.37%.

With `CCOC(=O)c1sc(=NC(=O)c2cccc(C)c2)n(C)c1C`, the “hERG current change (%, negative = inhibition) at 10uM” value was 8.38%.

As to `CCOc1ccc(NC(=O)CSCC(=O)O)cc1`, the “hERG current change (%, negative = inhibition) at 10uM” value came out at 1.8%.

Take `Cc1cc(C)cc(NC(=O)CCCn2nc(C)c3c(C)n(-c4ccccc4)nc3c2=O)c1`: the “hERG current change (%, negative = inhibition) at 10uM” value is recorded as -4.07%.

Turning to `O=C(NCC(=O)N1CCN(Cc2ccccc2)CC1)c1ccc(Br)cc1`, the “hERG current change (%, negative = inhibition) at 10uM” value is on record as -53.5%.

With `CCOc1ccc(CNCCc2ccc3c(c2)OCO3)cc1`, the “hERG current change (%, negative = inhibition) at 10uM” value is -77.2%.

Consider `NC(=O)c1ccc(-n2nnnc2SCC(=O)Nc2ccccc2-c2ccccc2)cc1`, for which the “hERG current change (%, negative = inhibition) at 10uM” value is recorded as -58.1%.

Regarding `O=C(Nc1ncccn1)C1=C(O)c2ccccc2S(=O)(=O)N1Cc1ccccc1`, the “hERG current change (%, negative = inhibition) at 10uM” value is 22.8%.

As for `COCCNC(=O)c1cc2sccc2n1C`, the “hERG current change (%, negative = inhibition) at 10uM” value was 1.67%.

`COc1ccc(C(=O)Nc2cc(C(=O)O)cc(C(=O)O)c2)cc1Cl`: the “hERG current change (%, negative = inhibition) at 10uM” value was 19.5%.

`OCCC1CN(Cc2cccn2-c2ncccn2)CCN1CCc1ccccc1` (stereo not drawn): the “hERG current change (%, negative = inhibition) at 10uM” value is recorded as -68.2%.

With `CNC(=S)Nc1cc(S(=O)(=O)Nc2cc(Cl)ccc2Cl)ccc1N1CCCC1`, the “hERG current change (%, negative = inhibition) at 10uM” value was -12.4%.

With `CN1C(=O)N(C)C(=O)C(CCc2ccncc2)(CCc2ccncc2)C1=O`, the “hERG current change (%, negative = inhibition) at 10uM” value was -51.2%.

In the case of `COc1ccc(N2CCN(C(=O)c3cc(C)on3)CC2)cc1`, the “hERG current change (%, negative = inhibition) at 10uM” value was 6.64%.
